A short description of experiment [1]: qHTS of pediatric cancer cell lines to identify multiple opportunities for drug repurposing: Primary screen for BT-12 cells (AID 1347101). Also: nearly all actives have a fitted effect of over 25% in size. Also: potency is read from the fitted curve at half-maximal effect.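 As to activity change, negative = cytotoxic: plate controls were DMSO for no effect and bortezomib positive control for full effect.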 In a few lines: (§1)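 Cells (500-1,000/well) rested 5 h, then received compounds for 48 h; metabolically active cells were measured by CellTiter-Glo luminescence. Final concentrations spanned up to 46 µM (MIPE, 11-point) or 0.59 nM-46 µM (NPC, 8-point) in primary screens, 11-point in follow-ups.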
(In general: qHTS replaces the single test concentration by a dilution series.)

Experiment [2] in a line: qHTS of pediatric cancer cell lines to identify multiple opportunities for drug repurposing: Primary screen for OHS-50 cells (AID 1347103). Also: nearly all actives have a fitted effect of over 40% in size. Also: potency is read from the fitted curve at half-maximal effect.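 As to activity change, negative = cytotoxic: plate controls were DMSO neutral control for no effect and bortezomib positive control for full effect.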 The gist of the method:
as §1

A short description of experiment [3]: qHTS of pediatric cancer cell lines to identify multiple opportunities for drug repurposing: Primary screen for RD cells (AID 1347104). Also: nearly all actives have a fitted effect of over 55% in size. Also: potency is read from the fitted curve at half-maximal effect.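 As to activity change, negative = cytotoxic: plate controls were DMSO for no effect and bortezomib for full effect.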 The gist of the method:
(§2)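 Readout: CellTiter-Glo luminescence, 48 h treatment. Controls DMSO (neutral) and bortezomib 2.3 µM final (positive). Potency and efficacy taken from primary-screen concentration-response curves.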

The nature of experiment [4]: qHTS of pediatric cancer cell lines to identify multiple opportunities for drug repurposing: Primary screen for MG 63 (6-TG R) cells (AID 1347105). Also: nearly all actives have a fitted effect of over 50% in size. Also: potency is read from the fitted curve at half-maximal effect. As to activity change, negative = cytotoxic: % is scaled to controls: 0 for no effect and ±100 for the full control effect. The gist of the method: as §2
Experiment [5] in a line: qHTS of pediatric cancer cell lines to identify multiple opportunities for drug repurposing: Primary screen for control Hh wild type fibroblast cells (AID 1347106).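 Also: series mostly up to about 46 µM; % is scaled to controls: 0 for no effect and ±100 for the full control effect; a drop in luminescence marks cytotoxicity and a rise apparent proliferation; nearly all actives have a fitted effect of over 55% in size.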 The gist of the method:
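Cells (500-1,000/well) in growth media were settled 5 h at 37 degrees C, then given compounds for 48 h. Viability was read as CellTiter-Glo luminescence. Primary runs used MIPE at 11 points (0.78 nM-46 µM) and NPC at 8 points (0.59 nM-46 µM); follow-ups used 11 points.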

Experiment [6] is described as follows: qHTS of pediatric cancer cell lines to identify multiple opportunities for drug repurposing: Primary screen for Rh30 cells (AID 1347107). Also: series mostly up to about 46 µM; % is scaled to controls: 0 for no effect and ±100 for the full control effect; nearly all actives have a fitted effect of over 75% in size. The gist of the method: as §1
Experiment [7] is described as follows: qHTS of pediatric cancer cell lines to identify multiple opportunities for drug repurposing: Primary screen for Rh41 cells (AID 1347108). Also: nearly all actives have a fitted effect of over 70% in size. Also: potency is read from the fitted curve at half-maximal effect.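 As to activity change, negative = cytotoxic: series mostly up to about 46 µM; luminescence drop marks cytotoxic hits.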 The gist of the method: as §2
The nature of experiment [8]: qHTS of pediatric cancer cell lines to identify multiple opportunities for drug repurposing: Primary screen for Rh18 cells (AID 1347102). Also: nearly all actives have a fitted effect of over 65% in size. Also: potency is read from the fitted curve at half-maximal effect. As to activity change, negative = cytotoxic: % is scaled to controls: 0 for no effect and ±100 for the full control effect. The gist of the method:
as §1

Records with an inconclusive call do not appear. Unmarked numbers belong to inactive results. Active and inactive are the calls of the source. Calls follow the shape of the dose curve; as a rule, active = well fitted curve in the direction sought with a large enough effect; inconclusive = small, poorly fitted or top-dose-only effect, or another doubt; inactive = no such curve, though single readings can be large; an effect the other way counts as inactive or inconclusive.

`C/C(=C(\CCOP(=O)(O)O)SC(=O)c1ccccc1)N(C=O)Cc1cnc(C)nc1N`: the activity change, negative = cytotoxic was 9.87% [at 6.03 µM] in experiment [1]; 12% [at 6.18 µM] in experiment [2]; 3.8% [at 4.84 µM] in experiment [3]; -1.82% [at 4.84 µM] in experiment [4]; 4.64% [at 4.84 µM] in experiment [5]; 26.4% [at 4.84 µM] in experiment [6]. For the same molecule, the activity change, negative = cytotoxic in experiment [7] was 27.9% [at 4.84 µM].

As to `CCOC(=O)c1ccc(O)cc1`, the Potency entry in experiment [1], in experiment [2], in experiment [3], in experiment [4] and in experiment [7] was “inactive” in each case. In addition, the molecule was called inactive in experiment [5] and in experiment [6].

As to `CCN(CC)CCNC(=O)c1c(C)[nH]c(/C=C2\C(=O)Nc3ccc(F)cc32)c1C`, the Potency in experiment [1] was 21.9 µM (active); in experiment [2], 1.23 µM (active); in experiment [3], 15 µM (active); in experiment [4] it was 21.1 µM (active); in experiment [7], 21.1 µM (active).

For the molecule `CC[C@@]1(c2ccccc2)NC(=O)N(C)C1=O`, the Potency entry in experiment [1], in experiment [2], in experiment [3], in experiment [4] and in experiment [7] was “inactive” throughout. In addition, the result in experiment [5] and in experiment [6] was inactive.

On to `CC(C)c1c(C(=O)Nc2ccccc2)c(-c2ccccc2)c(-c2ccc(F)cc2)n1CC[C@@H](O)C[C@@H](O)CC(=O)O`, for which the Potency in experiment [1] was 1.23 µM (active); in experiment [2], 15.5 µM (active); in experiment [4], 6.68 µM (active).

Take `NC(=O)N/N=C/c1ccc([N+](=O)[O-])o1`: the Potency entry in experiment [8], in experiment [2], in experiment [3], in experiment [4] and in experiment [7] was “inactive” throughout. Moreover, the result in experiment [5] and in experiment [6] was inactive.

`Cc1cc(C(C#N)c2ccc(Cl)cc2)c(Cl)cc1NC(=O)c1cc(I)cc(I)c1O` (stereo not drawn): in experiment [2], the Potency is 30.9 µM (active). In experiment [5], the result was inactive. Also, in experiment [7], the Potency result is “inactive”.

As to `O=C1Nc2ccc(Cl)cc2[C@@](C#CC2CC2)(C(F)(F)F)O1`, the Potency result in experiment [8], in experiment [3] and in experiment [7] was “inactive” in each case. Moreover, the Potency in experiment [2] is 27.6 µM (active). Further, the outcome in experiment [5] and in experiment [6] was inactive.

In the case of `CCN(CC)CCCC(C)Nc1c2ccc(Cl)cc2nc2ccc(OC)cc12` (stereo not drawn), the results for the Potency in experiment [2] and in experiment [3] were 17.4 µM (active) and 23.7 µM (active), respectively. Moreover, the call in experiment [5] was inactive.

For the molecule `COCCOC(=O)C1=C(C)NC(C)=C(C(=O)OC/C=C/c2ccccc2)C1c1cccc([N+](=O)[O-])c1` (stereo not drawn), the Potency result in experiment [8] is “inactive”. Also, the Potency in experiment [2] is 19.5 µM (active). For the same molecule, the call in experiment [5] and in experiment [6] was inactive.

`CCC(=O)c1ccc(O)cc1`: the Potency result in experiment [1], in experiment [2], in experiment [4] and in experiment [7] was “inactive” in each case. For the same molecule, the molecule was called inactive in experiment [5] and in experiment [6].

With `CCCOC(=O)c1ccccc1`, the Potency result in experiment [1], in experiment [2], in experiment [4] and in experiment [7] was “inactive” each time. Besides, the result in experiment [5] and in experiment [6] was inactive.

Consider `CN1CCCCC1CCN1c2ccccc2Sc2ccc(S(C)=O)cc21` (stereo not drawn), for which the Potency result in experiment [1], in experiment [3], in experiment [4] and in experiment [7] was “inactive” throughout. Moreover, the call in experiment [5] was inactive.

For `Cc1c(O)cccc1C(=O)N[C@@H](CSc1ccccc1)[C@H](O)CN1C[C@H]2CCCC[C@H]2C[C@H]1C(=O)NC(C)(C)C`, the Potency in experiment [2] was 24.6 µM (active); in experiment [3], 23.7 µM (active); in experiment [4] it was 26.6 µM (active). Besides, the molecule was called inactive in experiment [5] and in experiment [6].

With `c1ccc2c(CC3=NCCN3)cccc2c1`, the Potency result in experiment [8], in experiment [3], in experiment [4] and in experiment [7] was “inactive” in each case. The outcome in experiment [5] and in experiment [6] was inactive.

For the molecule `CCN(CC)CCOC(=O)C1(C2CCCCC2)CCCCC1`, the Potency entry in experiment [3], in experiment [4] and in experiment [7] was “inactive” throughout. Moreover, the molecule was called inactive in experiment [5] and in experiment [6].

With `CCCCN(CCCC)CC(O)c1cc(Cl)cc2c1-c1ccc(Cl)cc1/C2=C/c1ccc(Cl)cc1` (stereo not drawn), in experiment [8], the Potency is 21.1 µM (active). Besides, the Potency entry in experiment [4] and in experiment [7] was “inactive” in each case. The call in experiment [5] and in experiment [6] was inactive.

Take `CN1CCN(C2Cc3ccccc3Sc3ccc(Cl)cc32)CC1` (stereo not drawn): the Potency in experiment [2] is 27.6 µM (active). For the same molecule, the molecule was called inactive in experiment [5] and in experiment [6].

As for `CN(C)CCCN1c2ccccc2CCc2ccccc21`, in experiment [2], the Potency is 27.6 µM (active). The Potency result in experiment [4] and in experiment [7] was “inactive” throughout. The molecule was called inactive in experiment [5] and in experiment [6].

On to `CCCCOc1cc(C(=O)OCCN(CC)CC)ccc1N`, for which the Potency result in experiment [1], in experiment [4] and in experiment [7] was “inactive” each time. Besides, the molecule was classed as inactive in experiment [5] and in experiment [6].

`C[C@]12CC[C@@H]3c4ccc(O)cc4CC[C@H]3[C@@H]1CCC2=O`: the Potency entry in experiment [8], in experiment [3], in experiment [4] and in experiment [7] was “inactive” throughout. Moreover, the call in experiment [5] was inactive.

Source of the values: PubChem BioAssay (NCATS).
